# GALK inh = GALK (human) enzyme inhibition | P51570 | recombinant GALK, Kinase-Glo ATP luminescence, 1 h | Potency, µM (series often up to 57.5 µM), inactives show at the highest dose activity, negative = inhibition, most hits filed as inhibitors | 44,000 tested, under 10 active;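 note: plate controls were full GALK reaction for no effect and reaction lacking GALK for full effect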
#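 Human GALK (5 nM) was incubated with 35 uM ATP and 100 uM galactose in 20 mM HEPES pH 8.0 with MgCl2, NaCl, DTT and BSA for 1 h at room temperature. Remaining ATP was measured by Kinase-Glo Plus luminescence.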
# OvCa metastasis = blocks SKOV3ip1 adhesion and invasion in omental model; Potency, µM (highest dose often 45.8 µM), without a hit: at the highest dose activity change, negative = inhibition, most hits filed as inhibitors; AID 1963576; actives 0.1% (n = 46,000); SKOV3ip1-GFP adhesion/invasion on 3D omental model, fluorescence;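 note: potency is the fitted concentration of half-maximal effect; plate controls were DMSO wells for no effect and tomatine positive control wells for full effect; nearly all actives have a fitted effect of over 65% in size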
#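 Adhesion/invasion was scored as fixed GFP-labeled SKOV3ip1 cell counts (488/509 nm), normalized to DMSO and tomatine controls. Cancer cells in serum-free medium, with four compound doses (0.36-46 umol/L), sat 2 hr at RT then 16 hr at 37 C on a 48 hr fibroblast/mesothelial/ECM culture.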
# NTMT1 inh = blocks human N-terminal methyltransferase 1 activity. Q9BV86. NTMT1 MTase-Glo SAH luminescence, purified enzyme. Potency, µM (top dose mostly 114 µM), for the others: at the top dose activity change, negative = inhibition, actives largely listed as inhibitors. actives 2.5% (n = 59,000);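 note: potency is the fitted concentration of half-maximal effect; plate controls were DMSO vehicle for no effect and no enzyme for full effect; nearly all actives have a fitted effect of over 65% in size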
# B2AR arrestin ag = beta-arrestin recruitment by human beta2-adrenergic receptor ligands; HTLA Tango cells, beta-arrestin recruitment, luciferase luminescence, 18 h; 44,000 tested, under 10 active; P07550; Potency, µM (top dose mostly 46.1 µM), hits mostly activators; AID 1347077;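 note: potency is the fitted concentration of half-maximal effect; 0% = DMSO and full agonism = EC100 isoproterenol or metaproterenol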
#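 Tango cells (recombinant beta2-AR, beta-arrestin, tTA-driven luciferase), 1500/well in DMEM 1% FBS, treated 18 h at 37 °C with compounds up to 46 µM; luciferin mix added, luminescence read after 15 min; %activity curves fitted and curve-classed.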
# PTAP-TSG101 blk = TSG101-PTAP interaction inhibition, HIV-1 budding; Q99816; Fluorescence polarization, FITC-PTAP peptide/Tsg101, 20 min; Potency, µM (top dose mostly 115 µM), most hits filed as inhibitors; 44,000 tested, under 10 active; AID 1347069; note: potency is the fitted concentration of half-maximal effect; 0% is about no effect
#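 Steps: Tsg101 binding domain (10 uM final) in HEPES pH 7.5/NaCl/Tween 20/EDTA/TCEP; add compound; add FITC-PTAP peptide (50 nM final); incubate 20 min r.t.; read polarization.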
# DRV1 agonist = agonists of human resolvin D1 receptor DRV1 (GPR32) | AID 1346428 | CHO-K1 GPR32 beta-arrestin PathHunter luminescence, 90 min; zero percent set by DMSO-only wells | O75388 | actives 2.5% (n = 48,000) | activation, % at 76.9 µM;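 active = activation of at least 60% and not above a set upper limit, about 1 call in 100 departs from these limits; inconclusive = activation of 40% to 60%, or above that upper limit; inactive = activation under 40%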; note: 0% is about no effect
# Target sequence (O75388 whole entry, looked up): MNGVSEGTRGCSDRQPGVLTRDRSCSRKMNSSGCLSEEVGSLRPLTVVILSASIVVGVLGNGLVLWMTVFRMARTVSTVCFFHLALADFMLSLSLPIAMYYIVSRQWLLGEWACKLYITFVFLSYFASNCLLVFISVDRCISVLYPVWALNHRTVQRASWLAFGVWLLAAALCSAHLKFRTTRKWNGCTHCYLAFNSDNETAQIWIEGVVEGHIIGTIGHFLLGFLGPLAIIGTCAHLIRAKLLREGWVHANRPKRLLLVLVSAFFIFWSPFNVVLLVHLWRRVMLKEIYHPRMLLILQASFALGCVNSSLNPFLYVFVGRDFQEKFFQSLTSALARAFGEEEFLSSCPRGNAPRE
#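 Beta-arrestin recruitment read-out: luminescence from complemented beta-Gal in CHO-K1 GPR32 PathHunter cells, measured 1 h after detection reagent at ambient temperature following 90 min compound exposure at 37 °C; DMSO served as basal (EC0) control.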
# Active calls of the source: *; i = inactive; u = inconclusive; x = no result shown; ! = a repeat was not active; [ ] = another dose, or the depositor's remark. Most compounds without a hit are left out; they make up all but 3.8% or so of the library. Unless noted, calls come from the whole dose curve; as a rule, active = well fitted curve in the direction sought with a large enough effect; inconclusive = small, poorly fitted or top-dose-only effect, or another doubt; inactive = no such curve, though single readings can be large; an effect the other way counts as inactive or inconclusive.
SMILES,GALK inh,OvCa metastasis,NTMT1 inh,B2AR arrestin ag,PTAP-TSG101 blk,DRV1 agonist
C#C[C@]1(O)CC[C@H]2[C@@H]3[C@H](C)CC4=C(CCC(=O)C4)[C@H]3CC[C@@]21C,x,x,25.1µM*!,x,x,98.6*
CCCCc1ccc(NC(=O)Cn2cnc3c(oc4ccccc43)c2=O)cc1,3.4%,-8.7%,8.7%,i,i,-0.7
NC(=O)c1ccccc1NC(=O)C1CCCN(c2ncnc3onc(-c4ccc(F)cc4)c23)C1 (stereo unspecified),2.5%,4.8%,-24.7%,i,i,-2.4
COc1ccc(CCNc2ncnc3c2cnn3-c2ccc(C)c(Cl)c2)cc1,3.5%,5.0%,-12.6%,i,i,u
Oc1cccc(-c2c3nc(c(-c4cccc(O)c4)c4ccc([nH]4)c(-c4cccc(O)c4)c4nc(c(-c5cccc(O)c5)c5ccc2[nH]5)CC4)C=C3)c1,x,x,22.4µM*,x,x,-15.4
COc1ccc(C(=O)Nc2noc3ccccc23)cc1,7.3%,-1.7%,11.2µM*,i,i,-14.6
CN1CC[C@@H](c2c(O)cc(O)c3c(=O)cc(-c4ccccc4Cl)oc23)[C@@H](O)C1,x,16.9%,24.1µM*!,x,x,x
CC(=O)OCC(=O)[C@@]1(O)CC[C@H]2[C@@H]3CCC4=CC(=O)C=C[C@]4(C)[C@@H]3[C@@H](O)C[C@@]21C,x,17.4%,-14.0%[57.5 µM],x,x,x
CCN(c1ccccc1)S(=O)(=O)c1ccc2[nH]cc(C(=O)NC3CCCCC3)c(=O)c2c1,-1.0%,i,4.4%,i,i,29.5
Cn1ccc2cc(-c3ccc4ncnc(NCc5ccc6c(c5)OCO6)c4c3)ccc21,x,x,9.5%,x,x,x
COc1ccc(N(CC(C)C)S(=O)(=O)c2nnc(NC(=O)c3ccco3)s2)cc1,-10.7%,-13.9%,19.9%,i,i,28.5
CCCc1ccc(S(=O)(=O)N2CCC(c3nnc(-c4cccc(C)c4)o3)CC2)cc1,6.7%,-8.0%,79.4µM*,i,i,-18.4
COC(=O)c1ccccc1NC(=O)c1cc2cc(C)ccc2n1C,2.8%,-25.7%,2.8%,i,i,-0.3
O=C(Nc1ccccc1F)c1ccc(Cn2nc(N3CCN(c4ccccc4)CC3)ccc2=O)o1,3.3%,4.3%,-0.4%,i,i,90.1*
C=Cc1ccc(Cn2c(C(=O)O)c(CNCCc3ccco3)c3ccc(C)cc32)cc1,0.0%,i,2.4%,i,i,88.5*
CC(=O)Nc1ccc(-c2nnc(SCC(=O)c3ccc([N+](=O)[O-])cc3)o2)cc1,-3.8%,i,5.1%,i,i,64.0*
CCOC(=O)CSc1nc2ccc(NC(=O)c3cccc(F)c3)cc2s1,-4.0%,-5.2%,4.5%,i,i,72.6*
Cc1ccc(S(=O)(=O)NCCc2csc3nc(-c4ccccc4F)nn23)cc1C,-1.1%,1.3%,9.9%,i,i,105.1*
O=C(O)c1c(Cl)c(Cl)c(Cl)c(Cl)c1-c1c2cc(I)c(=O)c(I)c-2oc2c(I)c(O)c(I)cc12,x,-5.0%,3.55µM*,x,x,x
O=C(c1ccc(F)cc1)C1CCN(CCn2c(=S)[nH]c3ccccc3c2=O)CC1,x,x,17.8%[57.5 µM],x,x,68.0*
COc1ccc(S(=O)(=O)NCCc2csc(-c3ccc(F)cc3)n2)cc1,0.3%,-1.3%,-0.1%,i,i,60.3*
Cc1ccc(-c2nc3ccccc3[nH]2)cc1NC(=O)COc1ccccc1[N+](=O)[O-],9.5%,u,9.0%,i,i,79.1*
Cc1ccccc1-c1noc(CSc2nc3ccccc3[nH]2)n1,6.8%,i,0.8%,i,i,31.4
C#CC1(O)CC[C@H]2[C@@H]3CCC4=CCCC[C@@H]4[C@H]3CC[C@@]21C (stereo partly specified),x,x,-8.5%[57.5 µM],x,x,105.4*
O=C(c1ccccc1F)N1c2ncnn2C2(CCCCC2)[C@@H]2CCCC[C@@H]21,1.6%,-10.0%,-8.7%,i,i,-6.1
O=C1C(Cl)=C(NCCN2CCOCC2)C(=O)c2ncccc21,x,5.9µM*,u,x,x,x
Cc1cccc(CSCc2ccc(C(=O)NCCc3ccccc3)o2)c1,1.6%,9.0%,u,i,i,34.9
Cc1ccc(S(=O)(=O)NCCc2csc(-c3cccc(F)c3)n2)cc1,-1.8%,i,-1.2%,i,i,80.0*

# Assay outcomes: PubChem, National Center for Advancing Translational Sciences (NCATS)
